# Reference: PubChem BioAssay AID651903 (Broad Institute, 2012)
# The whole screen tested about 22,000 compounds, of which about 1,100 (5%) were called active. Many of the other results were omitted from the sample, so actives are more common in it than they were. Unmarked numbers belong to inactive results. No stated cut-off is given here; in the data, active means activity score above about 55%; inconclusive means no clear call, values can overlap the other calls; inactive means below that.
# Assay: inhibitors of intracellular Trypanosoma cruzi, primary screen, cell-based, plate reader, single point, set 2 (AID 651903);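 further: parasites and compound incubated about four days before reading; 0% = median of neutral control wells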
# Details: intracellular Trypanosoma cruzi in host cells, at 5.01 µM, stronger effect = higher value
row,Structure (SMILES),activity score (inhibition)
1,C[C@@H]1CN([C@H](C)CO)C(=O)c2cccc(NS(=O)(=O)c3ccc(F)cc3)c2O[C@@H]1CN(C)C(=O)Nc1ccc(C(F)(F)F)cc1,65.8% (active)
2,C[C@H]1CN([C@@H](C)CO)C(=O)Cc2cc(NC(=O)Nc3ccc(C(F)(F)F)cc3)ccc2O[C@H]1CN(C)Cc1ccc(C(=O)O)cc1,-28.2%
3,Cc1noc(C)c1NC(=O)N(C)C[C@H]1Oc2ccc(NC(=O)Nc3ccc(C(F)(F)F)cc3)cc2CC(=O)N([C@@H](C)CO)C[C@@H]1C,-4.63%
4,C[C@@H]1CN([C@H](C)CO)C(=O)c2cccc(NC(=O)c3cnccn3)c2O[C@@H]1CN(C)Cc1ccncc1,-11.1%
5,C[C@@H]1CN([C@H](C)CO)C(=O)c2cccc(NC(=O)c3ccc(-c4nccs4)cc3)c2O[C@@H]1CN(C)C(=O)Nc1ccc(C(F)(F)F)cc1,38.2%
6,C[C@@H]1CN([C@H](C)CO)C(=O)Cc2cc(NC(=O)CCC(F)(F)F)ccc2O[C@@H]1CN(C)CC1CCCCC1,-9.63%
7,C[C@@H]1CN([C@H](C)CO)C(=O)c2cccc(NC(=O)CCCCCC(=O)Nc3ccccc3N)c2O[C@@H]1CN(C)C(=O)Nc1ccccc1,16.9%
8,COc1ccc(S(=O)(=O)N(C)C[C@H]2OCc3cnnn3CCCC(=O)N([C@H](C)CO)C[C@H]2C)cc1,0.901%
9,CC(C)NC(=O)Nc1ccc2c(c1)C(=O)N([C@H](C)CO)C[C@H](C)[C@H](CN(C)C(=O)Nc1ccc(C(F)(F)F)cc1)OCCCC[C@@H](C)O2,56.9% (active)
10,COc1ccc(S(=O)(=O)N(C)C[C@H]2Oc3ccc(NS(=O)(=O)c4ccc(F)cc4)cc3C(=O)N([C@H](C)CO)C[C@H]2C)cc1,6.09%
11,C[C@@H]1CN([C@@H](C)CO)C(=O)c2cccc(NC(=O)c3cnccn3)c2O[C@H]1CN(C)Cc1ccc(C(=O)O)cc1,2.36%
12,Cc1ccc(S(=O)(=O)N(C)C[C@@H]2Oc3ccc(NS(=O)(=O)c4c(C)noc4C)cc3CC(=O)N([C@H](C)CO)C[C@H]2C)cc1,4.67%
13,C[C@H]1CN([C@@H](C)CO)C(=O)c2cccc(NC(=O)Nc3ccc(C(F)(F)F)cc3)c2O[C@@H]1CN(C)Cc1ccccc1,8.46%
14,C[C@@H]1CN([C@H](C)CO)C(=O)Cc2cc(N(C)C)ccc2O[C@@H]1CN(C)Cc1ccccc1,-5.53%
15,COc1ccc(CN(C)C[C@H]2Oc3c(NC(=O)Nc4ccccc4)cccc3C(=O)N([C@@H](C)CO)C[C@@H]2C)cc1,6.85%
16,COc1ccc(S(=O)(=O)N(C)C[C@H]2OCCCC[C@@H](C)Oc3ccc(NC(=O)c4ccncc4)cc3C(=O)N([C@H](C)CO)C[C@@H]2C)cc1,-7.48%
17,COc1ccc(NC(=O)Nc2cccc3c2O[C@@H](CN(C)Cc2ccncc2)[C@H](C)CN([C@H](C)CO)C3=O)cc1,-7.67%
18,C[C@@H]1CN([C@H](C)CO)C(=O)c2cccc(NC(=O)NC3CCCCC3)c2O[C@H]1CN(C)Cc1ccc(C(F)(F)F)cc1,85.3% (active)
19,C[C@H]1CN([C@@H](C)CO)C(=O)CCCn2nncc2CO[C@@H]1CN(C)S(=O)(=O)c1ccccc1C#N,-9.5%

row,Structure (SMILES),activity score (inhibition)
1,C[C@H]1CN([C@@H](C)CO)C(=O)c2cccc(NC(=O)c3ccc(-c4nccs4)cc3)c2O[C@H]1CN(C)Cc1ccc(C(=O)O)cc1,-0.442%
2,CC(C)NC(=O)N(C)C[C@@H]1Oc2c(cccc2N(C)C)C(=O)N([C@H](C)CO)C[C@@H]1C,-30.9%
3,COc1ccc(S(=O)(=O)Nc2ccc3c(c2)C(=O)N([C@H](C)CO)C[C@H](C)[C@@H](CN(C)Cc2ccc(-c4ccccc4)cc2)O3)cc1,55.9% (active)
4,CC(C)NC(=O)Nc1cccc2c1O[C@H](CN(C)Cc1ccc3c(c1)OCO3)[C@H](C)CN([C@H](C)CO)C2=O,-10.8%
5,C[C@@H]1CN([C@@H](C)CO)C(=O)c2cccc(NC(=O)Nc3ccc4c(c3)OCO4)c2O[C@@H]1CN(C)C(=O)Nc1ccc(F)cc1,-15.6%
6,C[C@H](CO)N1C[C@H](C)[C@H](CN(C)C(=O)Nc2ccc3c(c2)OCO3)Oc2ccc(NC(=O)Nc3ccccc3)cc2CC1=O,-2.34%
7,Cc1ccc(S(=O)(=O)N(C)C[C@H]2Oc3c(NC(=O)c4ccc(-c5nccs5)cc4)cccc3C(=O)N([C@H](C)CO)C[C@H]2C)cc1,69.5% (active)
8,C[C@@H]1CN([C@H](C)CO)C(=O)c2cc(NC(=O)c3ccncc3)ccc2O[C@H]1CN(C)Cc1ccc(Oc2ccccc2)cc1,85.4% (active)
9,COc1ccc(S(=O)(=O)N(C)C[C@@H]2Oc3ccc(NS(=O)(=O)c4cn(C)cn4)cc3C(=O)N([C@@H](C)CO)C[C@@H]2C)cc1,-13%
10,COc1ccc(NC(=O)N(C)C[C@@H]2Oc3ccc(NC(=O)CCC(F)(F)F)cc3C(=O)N([C@@H](C)CO)C[C@H]2C)cc1,-13.2%
11,Cc1ccc(S(=O)(=O)N(C)C[C@H]2OCCCC[C@@H](C)Oc3ccc(NS(C)(=O)=O)cc3C(=O)N([C@H](C)CO)C[C@@H]2C)cc1,4.35%
12,C[C@@H]1CN([C@H](C)CO)C(=O)c2cccc(NC(=O)Nc3ccc(F)cc3)c2O[C@@H]1CN(C)C(=O)Nc1ccc(C(F)(F)F)cc1,-4.83%
13,C[C@@H]1CCCCO[C@@H](CN(C)S(=O)(=O)c2cccs2)[C@@H](C)CN([C@H](C)CO)C(=O)c2cc(NC(=O)Nc3ccc(F)cc3)ccc2O1,21.5%
14,COc1ccc(NC(=O)Nc2ccc3c(c2)CC(=O)N([C@@H](C)CO)C[C@H](C)[C@@H](CN(C)CC2CCCCC2)O3)cc1,-4.28%
15,C[C@H]1CN([C@@H](C)CO)C(=O)Cc2cc(NC(=O)Nc3ccc(C(F)(F)F)cc3)ccc2O[C@@H]1CN(C)S(=O)(=O)c1ccc(Cl)cc1,-15.1%
16,C[C@@H]1CN([C@H](C)CO)C(=O)Cc2cc(NC(=O)Nc3cccc4ccccc34)ccc2O[C@@H]1CN(C)Cc1ccc(C(F)(F)F)cc1,67.4% (active)
17,CC(C)NC(=O)N(C)C[C@@H]1OCCCC[C@@H](C)Oc2ccc(NC(=O)Nc3ccccc3)cc2C(=O)N([C@H](C)CO)C[C@@H]1C,-24.2%
18,C[C@H](CO)N1C[C@H](C)[C@H](CN(C)Cc2ccc(-c3ccccc3)cc2)Oc2ccc(NC(=O)Nc3ccc(F)cc3)cc2CC1=O,58.8% (active)
19,C[C@H]1CN([C@@H](C)CO)C(=O)Cc2cc(NC(=O)Cc3ccccc3)ccc2O[C@@H]1CN(C)Cc1ccc(Cl)c(Cl)c1,41.9%

row,Structure (SMILES),activity score (inhibition)
1,C[C@@H]1CN([C@H](C)CO)C(=O)Cc2cc(NC(=O)c3ccncc3)ccc2O[C@@H]1CN(C)Cc1ccncc1,-11.9%
2,C[C@H](CO)N1C[C@H](C)[C@@H](CN(C)Cc2ccccc2C(F)(F)F)OCc2cn(nn2)CCCC1=O,-23.6%
3,C[C@@H]1CN([C@@H](C)CO)C(=O)c2cccc(NC(=O)c3ccc(-c4nccs4)cc3)c2O[C@@H]1CN(C)S(=O)(=O)c1ccccc1,24.8%
4,C[C@@H]1CN([C@H](C)CO)C(=O)Cc2cc(NC(=O)Cc3ccccc3)ccc2O[C@@H]1CN(C)Cc1ccccc1,5.2%
5,Cc1ccc(S(=O)(=O)Nc2ccc3c(c2)C(=O)N([C@@H](C)CO)C[C@@H](C)[C@@H](CN(C)Cc2ccc(C(=O)Nc4ccccc4N)cc2)O3)cc1,23.3%
6,COc1cccc(-c2cnc3c(c2)C(=O)N([C@H](C)CO)C[C@H](C)[C@H](CN(C)C(=O)NC(C)C)O3)c1,3.35%
7,C[C@@H]1CN([C@H](C)CO)C(=O)c2cccc(NC(=O)c3cnccn3)c2O[C@@H]1CN(C)Cc1ccc(C(=O)Nc2ccccc2N)cc1,67.2% (active)
8,C[C@@H]1CN([C@@H](C)CO)C(=O)CCCn2cc(nn2)CO[C@@H]1CN(C)C(=O)c1ccncc1,-21.4%
9,C[C@H](CO)N1C[C@H](C)[C@@H](CN(C)S(=O)(=O)c2ccc(F)cc2)Oc2ccc(NC(=O)CCC(F)(F)F)cc2C1=O,4.98%
10,C[C@H](CO)N1C[C@H](C)[C@H](CN(C)Cc2ccc(C(F)(F)F)cc2)Oc2ccc(N(C)C)cc2CC1=O,50.9%
11,C[C@H](CO)N1C[C@H](C)[C@H](CN(C)C(=O)Nc2ccc(C(F)(F)F)cc2)Oc2c(NC(=O)c3ccncc3)cccc2C1=O,72.4% (active)
12,C[C@H]1CN([C@@H](C)CO)C(=O)c2cccc(NC(=O)c3cnccn3)c2O[C@@H]1CN(C)Cc1ccc(Oc2ccccc2)cc1,38.8%
13,C[C@@H]1CN([C@H](C)CO)C(=O)Cc2cc(NC(=O)c3ccncc3)ccc2O[C@H]1CN(C)Cc1ccc(-c2ccccc2)cc1,57.2% (active)
14,C[C@@H]1CN([C@@H](C)CO)C(=O)c2cccc(NC(=O)Nc3ccc(F)cc3)c2O[C@@H]1CN(C)C(=O)Nc1ccccc1,-2.37%
15,Cc1noc(C)c1NC(=O)Nc1ccc2c(c1)CC(=O)N([C@@H](C)CO)C[C@@H](C)[C@@H](CN(C)Cc1ccc(Cl)c(Cl)c1)O2,0.719%
16,COc1ccc(CN(C)C[C@@H]2Oc3c(NC(=O)C4CC4)cccc3C(=O)N([C@@H](C)CO)C[C@H]2C)cc1,-27.5%
17,C[C@@H]1CN([C@@H](C)CO)C(=O)c2cccc(NC(=O)CCCCCC(=O)Nc3ccccc3N)c2O[C@H]1CN(C)C(=O)Nc1cccc2ccccc12,0.294%
18,C[C@H](CO)N1C[C@H](C)[C@H](CN(C)Cc2ccc(C(F)(F)F)cc2)Oc2ccc(NS(=O)(=O)c3ccc(Cl)cc3)cc2C1=O,60.9% (active)
